Assay outcomes: PubChem, several laboratories
A selection: hits, their analogues and other compounds. The true share with any hit is near 3.6%.
CF NFkB inh – inhibitors of PAF-induced NF-kB signaling, primary screen, cell-based, GFP fluorescence, uHTS. KKLEB NF-kB-GFP reporter, GFP fluorescence overnight. inhibition, % at 5 µM. hit rate 0.86% among 360,000. AID 588850, 2011;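 active means at least 50% inhibition at 5 µM, scaled per plate between neutral and stimulator controls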;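 further: PAF is a Pseudomonas aeruginosa culture filtrate used as stimulus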
Peg3 promoter – Peg3 promoter-driven luciferase inhibitors, primary screen, cell-based, HeLa, luciferase luminescence; HeLa PEG-Prom luciferase reporter, overnight; inhibition, % at 20 µM; hit rate 1.7% among 360,000; AID 588405, 2011;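 active means inhibition of at least 50% at 20 µM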
Mdm2 MdmX PPI – inhibitors of human Mdm2-MdmX association, primary screen, cell-based, luminescence, split luciferase, SaOS-2, uHTS. SaOS-2 split-luciferase Mdm2/MdmX complementation. inhibition, % at 8 µM. hit rate 3% among 330,000;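 active means inhibition of at least 50% at 8 µM in the primary screen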
KKLEB cytotox – cytotoxicity in KKLEB CF airway cells, primary screen, cytotoxicity control for CF NF-kB inhibitor project, cell-based, uHTS, fluorescence assay plates | AID 602141, 2011 | hit rate 0.36% among 360,000 | activity change (cytotoxicity), % at 5 µM | KKLEB CF airway cells viability, ATPlite luminescence, overnight; active compounds read low; cells stimulated with P. aeruginosa culture filtrate;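 active means corrected activity change at or below -50% at 5 µM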
LGR2 inh – inhibitors of bursicon-induced LGR2 CRE-luciferase signal, primary screen, cell-based, HEK293, CRE-luciferase reporter, bursicon stimulation | Drosophila bursicon receptor LGR2 (rickets) | bursicon-stimulated, 4 h | inhibition, % at 9.99 µM | hit rate 0.35% among 380,000 | AID 720647, 2013;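 active means drop in luminescence signal, shown as inhibition above about 50% in the replicate tests, limit read from the data, passing the limit was not always enough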;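 further: agonist challenge used bursicon conditioned medium at about half maximal strength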
HSP90 inh – HSP90 inhibitors, primary screen, cell lysate, luminescence; Heat shock protein HSP 90 (rabbit reticulocyte lysate; luciferase refolding); Rabbit reticulocyte lysate, luciferase refolding luminescence, 3 h; inhibition, % at 5.6 µM; hit rate 0.91% among 290,000; AID 1789, 2009;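 active means inhibition above the screen-wide mean plus 3 SD, computed separately per campaign, cut at about 16% in these data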;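 further: inhibitors lower the luminescence because luciferase stays unfolded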
Mdm2-MdmX conf – Mdm2-MdmX complex disruptors, retested hits, confirmation, luminescence, single concentration. inhibition, % at 8 µM. Mdm2-MdmX binding, luminescent assay. shares compounds with Mdm2 MdmX PPI. hit rate 55% among 10,000; in the data active means inhibition above about 40%
FLuc counter – full-length luciferase signal inhibition, confirmation, counter-screen for Mdm2/MdmX interaction inhibitor project, cell-based, single concentration, SaOS-2; hit rate 77% among 6,200; shares compounds with Mdm2 MdmX PPI; inhibition, % at 8 µM; SaOS-2 full-length luciferase counterscreen, luminescence; AID 504607, 2011;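 active means mean inhibition at 8 µM reaching about 37%, which flags the compound as non-specific, limit read from the data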;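 further: p53-null SaOS-2 cells with luciferase driven by a doxycycline-inducible promoter; compound on cells about two nights before reading with doxycycline added after day one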
A number is an active result; n = inactive; u = inconclusive; x = no result shown.

SMILES	CF NFkB inh	Peg3 promoter	Mdm2 MdmX PPI	KKLEB cytotox	LGR2 inh	HSP90 inh	Mdm2-MdmX conf	FLuc counter
CC(C)c1ccc(NC(=O)C2CCN(c3ncnc4c3nc3n4CCCCC3)CC2)cc1	n	n	72.4	n	n	n	n	x
O=C(C[C@H]1CC[C@@H](NC(=O)Nc2cc(F)ccc2F)[C@H](CO)O1)NCc1ccncn1	x	x	x	x	n	x	x	x
O=C1NC2(CCN(Cc3ccccc3)CC2)Oc2ccccc21	n	n	n	n	n	n	x	x
O=C(CN1C(=O)S/C(=C\c2ccc(-c3cc(C(=O)O)ccc3Cl)o2)C1=O)Nc1ccc2c(c1)OCO2	n	n	n	n	n	n	x	x
COc1cccc(CNC(=O)C2CCC(CNc3nc(=S)[nH]c4ccccc34)CC2)c1 (stereo not drawn)	n	n	61.1	n	n	n	n	x
C[C@@H]1CCCCO[C@@H](CN(C)Cc2ccc(C(F)(F)F)cc2)[C@@H](C)CN([C@@H](C)CO)C(=O)c2cc(NC(=O)Nc3ccc(F)cc3)ccc2O1	x	x	x	x	n	x	x	x
COc1ccc(NC(=O)C2=CC(c3cccs3)=NS(=O)(=O)N2C)cc1	n	n	55	n	n	n	n	x
COc1ccc(C#Cc2ccc3c(c2)O[C@@H](CN(C)C(C)=O)[C@@H](C)CN([C@@H](C)CO)S3(=O)=O)cc1	x	x	x	x	n	x	x	x
Fc1ccc(NC(=S)NC2CCN(Cc3ccccc3)CC2)cc1	n	n	n	n	n	n	x	x
CCCN1CCN(CCCNC(=O)c2cc3c(s2)-c2c(C)cccc2OC3)CC1	n	n	62.2	n	n	n	n	x
O=C(CN1CCOCC1)NCC[C@@H]1CC[C@H](NC(=O)Cc2ccccn2)[C@H](CO)O1	x	x	x	x	n	x	x	x
CC(=O)CSc1nc(N)c(C#N)c(-c2cccs2)c1C#N	n	n	52.4	n	x	n	n	41.2
Cc1ccc(-c2nc(SCC(=O)Nc3cc(C)on3)c3c(=O)n(C)c(=O)n(C)c3n2)cc1	n	n	77	n	n	n	n	x
COc1ccc(/C=N/Nc2nonc2N)cc1OC	n	n	51	n	x	n	n	x
CC1CCC(C(C)C)C(OC(=O)CSc2nccc(=O)[nH]2)C1 (stereo not drawn)	n	n	n	n	x	n	x	x
CCC(C(=O)O/N=C(\N)c1ccc(Cl)cc1)c1ccccc1 (stereo not drawn)	n	n	64.1	n	x	n	n	x
Cc1ccc(/C=C2/NC(=O)N(c3ccccc3)C2=O)o1	n	n	n	n	x	n	x	x
CC/C(=C(/CC)c1ccc(O)cc1)c1ccc(O)cc1	n	n	54.1	n	n	n	47.9	52.6
N#Cc1ccc(C#Cc2ccc3oc4ccccc4c(=O)c3c2)cc1	n	n	67.4	n	n	x	n	x
C=CC[C@@H](CC(=O)N[C@@H](CO)Cc1ccccc1)C(=O)N[C@H](COC(=O)[C@@H](CC=C)Cc1ccc(F)cc1)Cc1ccccc1	n	n	53	n	n	x	n	55
COCCCNC(=O)C[C@H]1C[C@H](C(=O)N2CCOCC2)[C@@]2(CCC3CCCC3)c3[nH]c4cc(-c5ccco5)ccc4c3CCN2C1=O	n	n	n	n	n	x	x	x
COc1ccc2c3c(n(C)c2c1)[C@H](CO)N(CC1CCCC1)CC31CN(C(C)=O)C1	x	x	x	x	n	x	x	x
COc1ccc2c(-c3ccc(S(N)(=O)=O)cc3)c(-c3ccc(S(C)(=O)=O)cc3)sc2c1	n	n	66.8	n	n	x	n	x
Cc1cccc(NC(=O)CNC(=O)Cn2ncc(Cl)c(Cl)c2=O)c1C	92	95	100	-61	x	x	56	52
Brc1ccccc1OCCCN1CCCCCC1	n	n	n	n	n	n	x	x
SMILES	CF NFkB inh	Peg3 promoter	Mdm2 MdmX PPI	KKLEB cytotox	LGR2 inh	HSP90 inh	Mdm2-MdmX conf	FLuc counter
COc1ccc(Br)cc1/C(C)=N/NC1=NCCN1	n	n	n	n	x	n	x	x
CCOC(=O)C1=C(CC)Nc2ccccc2N=C1NC(=O)c1cc(C)on1	n	n	n	n	n	x	x	x
Cc1nc2c(C)cccc2cc1C(=O)N/N=C/c1ccc(N(C)C)cc1	n	n	50.1	n	n	n	49.4	57.2
Cc1ccc(-n2ncc3c(N4CCN(c5ccccc5)CC4)ncnc32)c(C)c1	n	96.6	70.2	n	u	n	69.5	64.0
O=C(NCCCN1CCOCC1)c1ccc(/C=C2\Oc3ccccc3N(Cc3ccccc3F)C2=O)cc1	n	n	n	n	n	n	x	x
COc1ccc(C(=O)N=C2SC3CS(=O)(=O)CC3N2Cc2ccc(F)cc2)cc1 (stereo not drawn)	n	n	51.0	n	n	n	40.9	65.1
C/C=C/c1ccc2c(c1)O[C@@H](CN(C)C(=O)c1cnccn1)[C@@H](C)CN([C@H](C)CO)S2(=O)=O	x	x	x	x	n	x	x	x
O=[N+]([O-])c1ccc(/C=N/Nc2nc(N3CCCC3)nc(N3CCCC3)n2)o1	n	n	n	n	x	n	x	x
CN(Cc1cnc2nc(N)nc(N)c2n1)c1ccc(C(=O)N[C@@H](CCC(=O)O)C(=O)O)cc1	n	n	n	n	n	x	72	n
CCOc1ccc(CC(=O)N/N=C/c2cccnc2)cc1	n	n	n	n	x	n	x	x
Cc1ccc(CNC(=O)Cc2ccc(-n3cccc3)cc2)cc1	n	n	n	n	n	n	x	x
O=C(/C(=C\c1ccccc1)c1nc2ccccc2[nH]1)c1ccc(Cl)cc1	n	87	100	n	n	n	n	x
COc1ccc(C(=O)NC(=S)NNC(=O)[C@H]2C[C@@H]2c2ccccc2)cc1OC	n	61	62	n	x	n	n	x
Cc1cc(C)cc(NC(=O)CCn2c(=O)c3cccn3c3ccccc32)c1	n	n	56	n	n	n	50	52
Nc1ccc(CC(N)c2csc(Nc3nncc4ccccc34)n2)cc1 (stereo not drawn)	n	n	x	n	n	x	x	x
Nc1ccc(C#Cc2ccc3c(=O)c4ccccc4oc3c2)cc1	n	n	n	n	x	n	x	x
Cn1nnnc1Sc1ncnc2scc(-c3ccccc3Br)c12	n	79.0	69.8	n	n	x	67.2	n
Cc1cc(C)nc(/N=C(\N)Nc2ccc(-c3ccccc3)cc2)n1	n	n	51.5	n	n	n	n	x
COc1ccc2c3c([nH]c2c1)[C@H](CO)N(Cc1ccccc1Cl)CC31CCN(C(C)=O)CC1	x	x	x	x	n	x	x	x
CN(C)CC(=O)N1[C@H](C(=O)NC2CCC2)[C@@H](CO)[C@@H]2Cn3c(ccc(-c4ccccc4)c3=O)[C@@H]21	x	x	x	x	n	x	x	x
O=C(N/N=C1/C(=O)c2cccc3cccc1c23)c1ccc(Cl)cc1	n	n	58.9	n	x	n	n	x
